Data published in PubChem BioAssay (Tox21).
Results filed as inconclusive are left out. Calls of active or inactive are those of the source. Unless noted, calls follow the shape of the dose curve; as a rule, active = well fitted curve in the direction sought with a large enough effect in the repeat runs; inconclusive = weak or mixed curves; inactive = no such curve, though single readings can be large; an effect the other way counts as inactive or inconclusive.

How the values were obtained:
[1] = qHTS assay for small molecule agonists of the p53 signaling pathway (AID 651631; calls by dose curve; also: nearly all actives have a fitted effect of over 15% in size; also: potency is read from the fitted curve at half-maximal effect); settings: HCT-116 p53RE-bla reporter, beta-lactamase FRET ratio, 16 h; series mostly up to 73.3 µM
Method in brief: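 HCT-116 p53RE-bla reporter line, 16 h compound treatment at 37 °C, then fluorescence after 2 h with B/G FRET substrate.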

[2] = qHTS assay for small molecules that induce genotoxicity in human embryonic kidney cells expressing luciferase-tagged ATAD5 (AID 651632); settings: HEK293T ATAD5-luciferase induction, 16 h; series mostly up to 83.3 µM; also: nearly all actives have a fitted effect of over 15% in size
Method in brief: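 Luminescence read-out: after 16 hr compound exposure at 37C, ATAD5-luciferase HEK293T cells received Amplite, 30 min RT, then CCD imaging. A rise in signal marks genotoxic stress.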

[3] = qHTS assay for small molecule agonists of the p53 signaling pathway - cell viability (AID 651633; calls by dose curve; also: nearly all actives have a fitted effect of over 30% in size; also: potency is read from the fitted curve at half-maximal effect); settings: p53RE-bla HCT-116 viability, ATP luminescence, 16 h; series mostly up to 83.3 µM
Method in brief: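 p53RE-bla cells, seeded at 4,000 per well and rested 5 h at 37 C/5% CO2, received compounds in DMSO for 16 h at 37 C. CellTiter-Glo was then added, and luminescence was read after 30 min at room temperature to gauge cytotoxicity.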

[4] = qHTS assay for small molecule disruptors of the mitochondrial membrane potential - cell viability (AID 720634; calls by dose curve; also: nearly all actives have a fitted effect of over 20% in size; also: potency is read from the fitted curve at half-maximal effect); settings: HepG2 viability, ATP luminescence (CellTiter-Glo), 1 h; series mostly up to 83.2 µM
Method in brief: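 Luminescence from CellTiter-Glo (ATP content) gave viability in HepG2 cells, read in the same wells as the MMP dye assay after 1 hr compound exposure at 37 C.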

[5] = qHTS assay for small molecule disruptors of the mitochondrial membrane potential (AID 720635); settings: HepG2 mitochondrial membrane potential, Mito-MPS dye ratio; series mostly up to 83.2 µM; also: potency is read from the fitted curve at half-maximal effect
Method in brief: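 HepG2 cells (2,000/well) attached overnight at 37C, then took compound for 1 hr at 37C, 5% CO2. Mito-MPS dye was added for 30 min; fluorescence was read at 490/535 nm (monomers) and 540/590 nm (aggregates).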

[6] = qHTS assay to test for compound auto fluorescence at 590 nm (red) in HepG2 cells (AID 720674); settings: HepG2 autofluorescence, red 540/590 nm, 1 h; series mostly up to 91.3 µM
Method in brief: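 Rose Bengal sodium served as the red fluorophore standard. HepG2 monolayers (overnight attachment, MEM with 10% FBS) were exposed to test compounds for 1 hr at 37 C and read at Ex 540/Em 590 nm.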

[7] = qHTS assay to test for compound auto fluorescence at 535 nm (green) in HepG2 cells (AID 720675); settings: green autofluorescence 485/535 nm, 1 h; series mostly up to 91.3 µM
[8] = qHTS assay to test for compound auto fluorescence at 460 nm (blue) in HEK293 cells (AID 720678); settings: blue autofluorescence 405/460 nm; series mostly up to 91.3 µM
Method in brief: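 HEK293, 2,000 cells/well, 10% dialyzed FBS; attach 4-5 hr 37C; pin compound or DMSO; o/n 37C/5% CO2; fluorescence 405/460 nm; triamterene-equivalent units.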

[9] = qHTS assay to test for compound auto fluorescence at 590 nm (red) in HEK293 cells (AID 720679); settings: red autofluorescence 540/590 nm; series mostly up to 91.3 µM
Method in brief: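 Intensity at 540nm excitation and 590nm emission is reported as Rose Bengal sodium-equivalent autofluorescence. Measurements followed overnight exposure (37C, 5% CO2) of HEK293 cells, 2,000 per well, to 23 nL compound.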

[10] = qHTS assay to test for compound auto fluorescence at 460 nm (blue) in HEK293 cell free culture (AID 720681); settings: cell-free medium, autofluorescence 405/460 nm (blue); series mostly up to 91.3 µM
Method in brief: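 Test compounds were pinned into cell-free culture medium (DMEM with 10% FBS) and fluorescence was read directly at Ex/Em 405/460 nm. Signals were expressed as fluorescence equivalents of triamterene, with DMSO vehicle as control.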

[11] = qHTS assay to test for compound auto fluorescence at 535 nm (green) in HEK293 cell free culture (AID 720682); settings: cell-free medium, green autofluorescence 485/535 nm; series mostly up to 91.3 µM
Method in brief: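 Steps: dispense DMEM/10% FBS into empty wells; pin in compound or DMSO; measure fluorescence at 485/535 nm. Values are fluorescein equivalents.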

[12] = qHTS assay to test for compound auto fluorescence at 590 nm (red) in HEK293 cell free culture (AID 720683); settings: cell-free medium autofluorescence, Ex540/Em590 red; series mostly up to 91.3 µM
Method in brief: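 Tox21 10K library compounds were pinned into cell-free DMEM with 10% FBS and fluorescence was read at excitation 540 nm. Activity is expressed as Rose Bengal sodium equivalency.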

[13] = qHTS assay to test for compound auto fluorescence at 590 nm (red) in HepG2 cell free culture (AID 720684); settings: cell-free medium autofluorescence, red 540/590 nm; series mostly up to 91.3 µM
Method in brief: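 Readout: intrinsic compound fluorescence at 590 nm emission after 540 nm excitation, scaled to Rose Bengal sodium. Matrix was cell-free MEM with 10% FBS; DMSO vehicle wells served as control.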

[14] = qHTS assay to test for compound auto fluorescence at 460 nm (blue) in HepG2 cell free culture (AID 720685); settings: Cell-free culture medium, blue autofluorescence 405/460 nm; series mostly up to 91.3 µM
Method in brief: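 Cell-free plates of MEM plus 10% FBS received 23 nL compound or DMSO vehicle; blue-channel (405/460 nm) intensity scored against triamterene as reference fluorophore.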

[15] = qHTS assay to test for compound auto fluorescence at 535 nm (green) in HepG2 cell free culture (AID 720686); settings: Cell-free medium, green autofluorescence 485/535 nm; series mostly up to 91.3 µM
[16] = qHTS assay to test for compound auto fluorescence at 460 nm (blue) in HepG2 cells (AID 720687); settings: autofluorescence 405/460 nm, 1 h; series mostly up to 91.3 µM
Method in brief: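 Cells (2,000/well in MEM with 10% FBS) attached overnight at 37 C, then were exposed to compound or DMSO for 1 hr at 37 C, 5% CO2. Fluorescence read at Ex/Em 405/460 nm, expressed as triamterene-equivalent signal.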

[17] = target: Glucocorticoid receptor (Homo sapiens) (UniProt P04150); experiment: qHTS assay to identify small molecule agonists of the glucocorticoid receptor (GR) signaling pathway (AID 720691; active = well fitted activation curve with a large enough effect in the signal ratio in the repeat runs, not every such curve was filed as active; the % refers to the signal ratio); settings: GR-bla HeLa, beta-lactamase reporter ratio, 18 h; series mostly up to 62.4 µM
Sequence of Glucocorticoid receptor (Homo sapiens) (P04150 whole entry, looked up): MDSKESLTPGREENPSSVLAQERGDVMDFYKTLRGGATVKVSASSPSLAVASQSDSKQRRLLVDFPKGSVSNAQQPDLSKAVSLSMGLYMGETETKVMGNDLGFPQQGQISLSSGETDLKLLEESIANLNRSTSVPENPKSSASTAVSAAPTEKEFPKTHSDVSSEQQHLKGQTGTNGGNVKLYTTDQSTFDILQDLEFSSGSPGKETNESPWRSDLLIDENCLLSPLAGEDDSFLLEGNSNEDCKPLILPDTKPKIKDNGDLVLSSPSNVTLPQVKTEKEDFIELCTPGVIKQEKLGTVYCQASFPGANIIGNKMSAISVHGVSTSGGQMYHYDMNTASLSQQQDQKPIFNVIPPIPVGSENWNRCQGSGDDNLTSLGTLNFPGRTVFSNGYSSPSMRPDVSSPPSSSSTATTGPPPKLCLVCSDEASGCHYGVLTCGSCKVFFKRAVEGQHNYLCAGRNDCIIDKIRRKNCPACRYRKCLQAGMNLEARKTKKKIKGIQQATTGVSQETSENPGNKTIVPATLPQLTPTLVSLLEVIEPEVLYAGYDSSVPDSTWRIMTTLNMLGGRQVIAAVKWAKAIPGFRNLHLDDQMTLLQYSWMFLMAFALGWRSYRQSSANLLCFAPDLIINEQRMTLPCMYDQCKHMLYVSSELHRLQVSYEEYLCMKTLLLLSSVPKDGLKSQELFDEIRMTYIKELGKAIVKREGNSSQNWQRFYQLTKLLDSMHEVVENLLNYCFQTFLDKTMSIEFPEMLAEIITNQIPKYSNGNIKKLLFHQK
Method in brief: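 HeLa GR-bla reporter line; cells pre-incubated 4 h, compound in DMSO 18 h at 37 C; LiveBLAzer B/G FRET substrate 2 h RT; fluorescence intensity read-out.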

[18] = target: Glucocorticoid receptor (Homo sapiens) (UniProt P04150); experiment: qHTS assay to identify small molecule antagonists of the glucocorticoid receptor (GR) signaling pathway (AID 720692; active = well fitted inhibition curve with a large enough effect in the signal ratio in the repeat runs, not every such curve was filed as active; the % refers to the signal ratio); settings: GR-bla HeLa, beta-lactamase FRET ratio, dexamethasone-stimulated, 18 h; series mostly up to 58.5 µM
Method in brief: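 Read-out: beta-lactamase FRET substrate fluorescence, 2 h at room temperature, in HeLa cells stably carrying a GRE-driven bla reporter. Compounds were co-incubated with 5 nM dexamethasone agonist (final) for 18 h at 37 C.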

[19] = qHTS assay to test for compound auto fluorescence at 535 nm (green) in HEK293 cells (AID 720680); settings: green autofluorescence 485/535 nm; series mostly up to 91.3 µM
[20] = qHTS assay for small molecules that induce genotoxicity in human embryonic kidney cells expressing luciferase-tagged ATAD5 - cell viability (AID 651634; calls by dose curve; also: nearly all actives have a fitted effect of over 25% in size); settings: HEK293T ATAD5-luc cells viability, CellTiter-Fluor, 15.5 h; series mostly up to 83.3 µM
Method in brief: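 HEK293T ATAD5-luc cells, 2,000/well; compound 15.5 hr, 37C/5% CO2; CellTiter-Fluor 30 min, 37C; fluorescence read.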

Measured: Potency

C=Cc1ccccc1C=C
inactive: [1] | [2] | [3] | [4] | [5] | [6] | [7] | [8] | [9] | [10] | [11] | [12] | [13] | [14] | [15] | [16] | [17] | [18]

CCCCOC(=O)CO
inactive: [1] | [2] | [3] | [4] | [5] | [6] | [7] | [8] | [9] | [19] | [10] | [11] | [12] | [13] | [14] | [15] | [16] | [17] | [18]

CCC(=O)OC(=O)CC
inactive: [1] | [2] | [3] | [4] | [6] | [7] | [8] | [9] | [10] | [11] | [12] | [13] | [14] | [15] | [16] | [17] | [18]

c1ccsc1
inactive: [1] | [2] | [3] | [4] | [5] | [6] | [7] | [8] | [9] | [19] | [10] | [11] | [12] | [13] | [14] | [15]

COCCOc1cc2cc(C(=O)NC3CCN(C(C)C)CC3)n(CC(=O)Nc3ccc(Cl)cn3)c2cn1
inactive: [1] | [3] | [20] | [4] | [5] | [6] | [7] | [8] | [9] | [19] | [10] | [11] | [12] | [13] | [14] | [15] | [16] | [17] | [18]

O=C1CCCCCCCCCCCCCCCO1
inactive: [1] | [2] | [3] | [4] | [5] | [6] | [8] | [9] | [19] | [10] | [11] | [12] | [13] | [14] | [15] | [17]

NC(=O)c1cccc([N+](=O)[O-])c1
inactive: [1] | [2] | [3] | [4] | [6] | [8] | [9] | [19] | [10] | [11] | [12] | [13] | [14] | [15] | [16] | [17] | [18]

CCc1oc2ccccc2c1C(=O)c1cc(I)c(O)c(I)c1
active: [1] 23.7 µM | [3] 26.6 µM | [4] 26.6 µM | [5] 2.66 µM
inactive: [2] | [6] | [7] | [8] | [19] | [10] | [11] | [12] | [13] | [14] | [15] | [16]

CC/C=C\CCCCCO
inactive: [1] | [3] | [20] | [4] | [5] | [6] | [7] | [8] | [9] | [19] | [10] | [11] | [12] | [13] | [14] | [15] | [16] | [17] | [18]

CC(C)OC(=O)C(O)(CC(=O)O)CC(=O)O
inactive: [1] | [2] | [3] | [4] | [5] | [6] | [8] | [9] | [10] | [11] | [12] | [13] | [14] | [15] | [16]

O=c1[nH]c2ccccc2n1CCCN1CCN(C(c2ccccc2)c2ccccc2)CC1
inactive: [1] | [2] | [3] | [4] | [6] | [7] | [8] | [9] | [19] | [10] | [11] | [12] | [13] | [14] | [15] | [16] | [17]
